Assay outcomes: PubChem, National Center for Advancing Translational Sciences (NCATS)
The list is not random: actives were taken first. Their share in the collection is about 11%.
HEK cytotox: HEK 293 cell cytotoxicity; HEK 293 viability, ATP luminescence (CellTiter-Glo), 48-72 h; Potency, µM (series often up to 115 µM), for the others: at the top dose activity change, negative = cytotoxicity, hits mostly inhibitors; 94,000 compounds, 6.6% hits; AID 1345083; also: % is scaled to controls: 0 for no effect and ±100 for the full control effect; nearly all actives have a fitted effect of over 60% in size
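Pintool-delivered compounds were incubated with HEK 293 cells (250 cells/well) at 37 degree Celsius for 48 or 72 hr. ATP-dependent luminescence (CellTiter-Glo) then reported remaining viable cells.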
Luciferase inh: blocks purified firefly luciferase enzyme activity; purified P. pyralis luciferase, luminescence, biochemical; Potency, µM (series often up to 115 µM), hits mostly inhibitors; 76,000 compounds, 2.5% hits; also: % is scaled to controls: 0 for no effect and ±100 for the full control effect; nearly all actives have a fitted effect of over 65% in size
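Cell-free enzyme assay, 10nM P. pyralis luciferase, luciferin and ATP each at 10uM. Inhibition profiled over a 6-point titration, read as luminescence.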
NIH3T3 tox: kills NIH 3T3 cells. Potency, µM (titrated, usually from 96.7 µM), without a hit: top-dose activity change, negative = cytotoxicity, usual class: inhibitors. AID 1345082. 94,000 compounds, 4.3% hits. NIH 3T3 viability, CellTiter-Glo ATP luminescence, 48-72 h; also: % is scaled to controls: 0 for no effect and ±100 for the full control effect; nearly all actives have a fitted effect of over 55% in size
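Cytotoxicity was measured by CellTiter-Glo ATP luminescence after 48 or 72 h compound exposure at 37 °C. Mouse NIH 3T3 fibroblasts were seeded at 400 cells/well and dosed by 23 nL pin transfer.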
NPR1 antag: antagonists of human natriuretic peptide receptor Npr1 | P16066 | HEK293 hNpr1 GloSensor cGMP, ANP-stimulated luminescence | Potency, µM (highest dose often 46.3 µM), for inactives: top-dose activity change, negative = inhibition, hits mostly inhibitors | 76,000 compounds, 1.6% hits; calls by dose curve; also: % is scaled to controls: 0 for no effect and ±100 for the full control effect; nearly all actives have a fitted effect of over 60% in size
Target sequence (P16066 whole entry, looked up): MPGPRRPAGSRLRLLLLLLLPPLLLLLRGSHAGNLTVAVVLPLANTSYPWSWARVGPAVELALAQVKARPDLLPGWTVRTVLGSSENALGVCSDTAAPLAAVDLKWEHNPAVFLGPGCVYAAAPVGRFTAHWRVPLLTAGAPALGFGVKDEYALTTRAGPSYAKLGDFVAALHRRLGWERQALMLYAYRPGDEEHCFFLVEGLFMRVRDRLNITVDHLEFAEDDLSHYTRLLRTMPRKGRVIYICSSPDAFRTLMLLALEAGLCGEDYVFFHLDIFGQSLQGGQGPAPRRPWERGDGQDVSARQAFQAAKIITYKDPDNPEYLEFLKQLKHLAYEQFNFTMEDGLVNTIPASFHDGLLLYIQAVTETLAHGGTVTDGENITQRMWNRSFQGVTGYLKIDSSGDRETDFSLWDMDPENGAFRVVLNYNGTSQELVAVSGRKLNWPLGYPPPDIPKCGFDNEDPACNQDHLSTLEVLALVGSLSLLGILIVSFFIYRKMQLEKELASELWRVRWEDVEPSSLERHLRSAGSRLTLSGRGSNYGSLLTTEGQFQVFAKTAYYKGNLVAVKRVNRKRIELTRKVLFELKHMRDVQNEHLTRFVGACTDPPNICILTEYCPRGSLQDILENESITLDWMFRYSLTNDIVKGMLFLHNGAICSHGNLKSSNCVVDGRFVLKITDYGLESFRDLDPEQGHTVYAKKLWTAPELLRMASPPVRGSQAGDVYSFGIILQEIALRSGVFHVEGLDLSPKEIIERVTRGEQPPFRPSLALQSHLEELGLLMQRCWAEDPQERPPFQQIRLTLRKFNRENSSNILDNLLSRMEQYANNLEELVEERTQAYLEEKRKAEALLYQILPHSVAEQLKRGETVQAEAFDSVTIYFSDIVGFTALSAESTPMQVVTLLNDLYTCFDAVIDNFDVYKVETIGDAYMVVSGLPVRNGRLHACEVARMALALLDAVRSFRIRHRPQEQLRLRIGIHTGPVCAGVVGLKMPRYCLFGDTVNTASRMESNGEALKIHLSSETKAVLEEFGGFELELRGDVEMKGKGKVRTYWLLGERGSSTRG
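Compound pre-incubated 30 min at room temperature on GloSensor-loaded HEK293 cells stably carrying hNpr1 and the pGS-40F cGMP biosensor. Stimulation uses hNppA at 0.1 nM final; luminescence is taken at baseline and 20 min post-agonist.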
Npr1 antag conf: hNpr1 antagonism, confirmation assay | shares compounds with NPR1 antag | HEK293 hNpr1 cGMP GloSensor luminescence, ANP-stimulated | Potency, µM (highest dose often 57.6 µM), for the others: at the top dose activity change, negative = inhibition, most hits filed as inhibitors | 1,400 compounds, 76% hits | AID 1347044; calls by dose curve; also: nearly all actives have a fitted effect of over 70% in size
Npr2 selectivity: antagonizes human Npr2, subtype selectivity check; HEK293 hNpr2 GloSensor cGMP luminescence, CNP-stimulated; Potency, µM (top dose mostly 57.6 µM), inactives show at the top dose activity change, negative = inhibition, actives largely listed as inhibitors; shares compounds with NPR1 antag; 1,400 compounds, 67% hits; calls by dose curve; also: nearly all actives have a fitted effect of over 70% in size
FLuc counter: FLuc enzyme inhibition, Npr1 counter-screen; purified FLuc enzyme, luminescence, Km substrate; AID 1347047; Potency, µM (titrated, usually from 57.6 µM), for inactives: top-dose activity change, negative = inhibition, usual class: inhibitors; 1,400 compounds, 0.7% hits; shares compounds with NPR1 antag; also: series mostly up to about 58 µM; 0% is about no effect
GloSensor cGMP: reduces cGMP signal in GloSensor control cells; shares compounds with NPR1 antag; 1,400 compounds, 69% hits; HEK293 GloSensor cGMP, SNP-stimulated, luminescence; AID 1347051; Potency, µM (highest dose often 57.6 µM), for the others: top-dose activity change, negative = inhibition, hits mostly inhibitors; calls by dose curve; also: % is scaled to controls: 0 for no effect and ±100 for the full control effect; nearly all actives have a fitted effect of over 70% in size
Starred values were filed as active, the others as inactive; i = inactive; ? = inconclusive; · = not tested or not shown; ! = not confirmed by another sample; [ ] = another dose, or the depositor's remark. Unless noted, calls follow the shape of the dose curve; as a rule, active = well fitted curve in the direction sought with a large enough effect; inconclusive = small, poorly fitted or top-dose-only effect, or another doubt; inactive = no such curve, though single readings can be large; an effect the other way counts as inactive or inconclusive. Potency is read from the fitted curve at half-maximal effect.

SMILES	HEK cytotox	Luciferase inh	NIH3T3 tox	NPR1 antag	Npr1 antag conf	Npr2 selectivity	FLuc counter	GloSensor cGMP
O=C(Nc1ccccc1F)N1CC(Oc2ccc(-c3nc(-c4ccccc4)no3)cc2)C1	-11%	?	-1%	-18%	·	·	·	·
COc1ccc(OC)c(NC(=O)Cn2c(N3CCc4ccccc4C3)nc(C)cc2=O)c1	32µM*	i	28µM*	?	?	?	1%	?
COCc1nc(-c2ccc(OC3CCN(C(=O)CCc4ccc(OC)cc4)C3)cc2)no1 (centres undefined)	?	i	?	14µM*	27µM*	27µM*	-4%	?
O=C(NCCc1ccc(Cl)cc1)c1nc(-c2ccc(Cl)cc2Cl)c2cnccn12	?	·	-26%	·	·	·	·	·
COc1ccc(NC(=O)c2ccc(-c3nnc4ccc(NC(=O)C5CCC5)cn34)cc2)cc1	?	i	-4%	-30%	?	-29%	-19%	-23%
COc1ccc(C(=O)Nc2ccc(-c3noc([C@@H]4CCCN4Cc4ccc(OC(F)(F)F)cc4)n3)cn2)cc1	?	i	?	11µM*	12µM*	11µM*	-20%	11µM*
CC(C)CCNC(=O)N1CCC(OC2CCN(Cc3ccccc3)CC2)CC1	-5%	i	-16%	-15%	·	·	·	·
O=C(Nc1ccncc1)C1=NO[C@@H]2CN(CCc3ccccc3)C[C@H]12	?	i	?	?	40µM*	?	5%[86.2 µM]	35µM*
O=C(c1cc(Cl)ccc1F)N1CCN(C(=O)c2nnn3c2COC(c2ccccc2)C3)CC1 (centres undefined)	?	i	-27%	?	24µM*	?	0%	?
COCCN1CCOc2nc(-c3cc4ccccc4o3)ncc2C1=O	?	i	?	13µM*	9.9µM*	9.9µM*	0.5µM*	7.9µM*
CCCc1noc(-c2nnn3c2COC(c2ccc(OC)cc2)C3)n1 (centres undefined)	-9%	i	-15%	-30%	·	·	·	·
COc1ccc(CC(=O)N2C[C@@H](CO)[C@@H]3Oc4c(F)cccc4[C@@H]32)cc1	?	·	-30%	·	·	·	·	·
CC1CCN(C(=O)CCC[C@@H]2[C@H]3CCCN4CCC[C@@H](CN2C)[C@@H]34)CC1	-13%	i	-3%	1%	·	·	·	·
O=C(c1ccc(Cl)nc1)N1CCCC(C(=O)N2CCC(c3nc4ccncc4[nH]3)CC2)C1 (centres undefined)	0%	·	-8%	·	·	·	·	·
CC(C)(C)c1noc(-c2nnn3c2COC(c2ccc(F)cc2)C3)n1 (centres undefined)	?	i	-17%	?	?	?	3%	-24%
Cn1cc(-c2cccc(O)c2)c2nc(COc3ccc(Cl)cc3)cn2c1=O	32µM*	i	?	35µM*	40µM*	?	-27%[86.2 µM]	35µM*
CCOC(=O)C1=C(C)N=C2SC=C(CC(=O)NCc3ccco3)N2C1c1ccccc1Cl (centres undefined)	?	i	-22%	11µM*	?	?	3%	-17%
O=C(c1ccccc1)N1CCC(N2C(=O)C(OCC3CC3)C23CCCCC3)CC1 (centres undefined)	?	i	-19%	0%	·	·	·	·
CCn1c2c(c(=O)n1Cc1ccccc1)CCN(C(=O)c1ccc(Oc3ccccc3)cc1)C2	?	i	?	11µM*	24µM*	22µM*	0%	19µM*
COc1cccc(-c2cn3c(n2)N(C(=O)C2CCC2)CCC3)c1	?	?	5%	-3%	·	·	·	·
CCn1nc(C)c(CNC(=O)c2cc(COc3ccc4ncccc4c3)on2)c1C	?	i	?	10µM*	22µM*	19µM*	-1%	17µM*
COc1cccc(-c2noc(CC3CCN(C(=O)COc4cccc(C)c4)CC3)n2)c1	?	i	?	20µM*	?	31µM*	2%	39µM*
Cc1nc(-c2ccc(OC3CCN(C(=O)c4cc(C)n(C)n4)C3)cc2)no1 (centres undefined)	?	i	?	?	?	?	1%	?
CCc1nc2c(c(-c3ccc(OC)cc3)n1)CCN([S+](=O)([O-])c1ccc(N(C)C)cc1)CC2	-27%	·	-10%	·	·	·	·	·
Cc1cccc(N2CCN(C(=O)CC3CCCCN(Cc4ccccc4)C3=O)CC2)c1 (centres undefined)	?	i	?	13µM*	19µM*	22µM*	-1%	22µM*
SMILES	HEK cytotox	Luciferase inh	NIH3T3 tox	NPR1 antag	Npr1 antag conf	Npr2 selectivity	FLuc counter	GloSensor cGMP
O=C(Nc1ccc2cn[nH]c2c1)c1ccc2c(c1)OCCN(c1ccccc1)C2	45µM*	i	40µM*	?	35µM*	?	-18%[86.2 µM]	35µM*
CC(C)c1ccc(-n2cc(CN3CCCC4(C3)CN(C)C(=O)O4)cn2)cc1 (centres undefined)	?	?	?	-24%	·	·	·	·
CCC(=O)N1CCC2(CC1)NCCc1c2[nH]c2ccccc12	-1%	i	-18%	-4%	·	·	·	·
CC(c1ccc(-c2ccc(N3CCN(C)CC3)nn2)cc1)N1CCCCC1 (centres undefined)	?	i	-5%	9%	·	·	·	·
CCOc1ccccc1C(=O)NC1CCN(c2cc(-c3ccccc3)[nH]n2)C1 (centres undefined)	?	i	?	2%	·	·	·	·
COc1ccc(C2Cn3nnc(C(=O)N4CCN(C(=O)Cc5ccccc5Cl)CC4)c3CO2)cc1 (centres undefined)	?	i	0%	?	12µM*	15µM*	1%	11µM*
O=C1NCc2ccccc2CC12CCCN(Cc1ccsc1)C2 (centres undefined)	-19%	·	-5%	·	·	·	·	·
COc1cccc(-c2noc(CC3CCN(C(=O)c4ccc(OC)c(OC)c4)CC3)n2)c1	?	i	?	11µM*	9.7µM*	12µM*	1%	11µM*
CCc1ccc(CNC(=O)C2CCN(c3cc(C(F)(F)F)ncn3)CC2)cc1	?	i	?	14µM*	22µM*	17µM*	4%	14µM*
Cc1ccccc1-c1cnc2[nH]cc(CC(=O)NCc3cccnc3)c2c1	79µM*	i	?	32µM*	31µM*	28µM*	2%[86.2 µM]	25µM*
